The whole screen tested about 5,500 compounds, of which about 2,000 (36%) were called active. Roughly 18% stayed inconclusive and do not appear here. Cut-off read from the data, not from the text of the source: active = normalized growth mostly below about 0.91 (no sharp cut-off); inconclusive = no clear call, values can overlap the other calls; inactive = mostly above about 0.92. This is one part of the list.
Assay: chemical genetic growth profiling, strain panel (AID 1159580);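 note: tested at 20 µM; growth read once vehicle control cultures reached saturation at 30 °C; 1 = growth at the plate median or of vehicle wells; lower values mean less growth of the strain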
Details: growth OD

Measured: normalized growth

CCCc1cc(=O)[nH]c(=S)[nH]1
inactive: S. cerevisiae deletion strains, locus YJR075W, strain HOC1, hits give low values 1.02 | S. cerevisiae deletion strains, locus YKL009W, strain mrt4, hits give low values 0.994 | S. cerevisiae deletion strains, locus YKL068W, hits give low values 1 | S. cerevisiae deletion strains, locus YKL085W, strain MDH1 (second series), hits give low values 1 | S. cerevisiae deletion strains, locus YKL085W, strain MDH1, hits give low values 1 | S. cerevisiae deletion strains, locus YKL160W, strain elf1, hits give low values 1.03 | S. cerevisiae deletion strains, locus YKL190W, strain CNB1, hits give low values 1 | S. cerevisiae deletion strains, locus YKR001C, strain vps1, hits give low values 1 | S. cerevisiae deletion strains, locus YKR026C, strain gcn3, hits give low values 1.01 | S. cerevisiae deletion strains, locus YKR091W, strain srl3, hits give low values 1.01 | S. cerevisiae deletion strains, locus YLL001W, strain dnm1, hits give low values 1.01 | S. cerevisiae deletion strains, locus YLL026W, hits give low values 1.02 | S. cerevisiae deletion strains, locus YLL041C, strain sdh2, hits give low values 1.03 | S. cerevisiae deletion strains, locus YLR027C, strain aat2, hits give low values 1.01 | S. cerevisiae deletion strains, locus YLR039C, strain RIC1, hits give low values 1.03 | S. cerevisiae deletion strains, locus YLR058C, strain SHM2, hits give low values 1.02 | S. cerevisiae deletion strains, locus YLR102C, strain apc9, hits give low values 0.992 | S. cerevisiae deletion strains, locus YLR113W, strain HOG1, hits give low values 0.989 | S. cerevisiae deletion strains, locus YLR221C, strain rsa3, hits give low values 1.02 | S. cerevisiae deletion strains, locus YLR258W, strain gsy2, hits give low values 1.01 | S. cerevisiae deletion strains, locus YLR262C, strain YPT6 (second series), hits give low values 1.02 | S. cerevisiae deletion strains, locus YLR262C, strain YPT6, hits give low values 1.04 | S. cerevisiae deletion strains, locus YLR268W, strain sec22, hits give low values 1.01 | S. cerevisiae deletion strains, locus YLR320W, strain mms22, hits give low values 1.03 | S. cerevisiae deletion strains, locus YLR330W, strain CHS5, hits give low values 1.02 | S. cerevisiae deletion strains, locus YLR342W, strain FKS1 (second series), hits give low values 1 | S. cerevisiae deletion strains, locus YLR342W, strain FKS1, hits give low values 1.03 | S. cerevisiae deletion strains, locus YLR357W, strain rsc2, hits give low values 1.05 | S. cerevisiae deletion strains, locus YLR370C, strain arc18, hits give low values 1.01 | S. cerevisiae deletion strains, locus YLR371W, strain rom2, hits give low values 0.994 | S. cerevisiae deletion strains, locus YLR384C, strain iki3, hits give low values 1.03 | S. cerevisiae deletion strains, locus YLR418C, strain cdc73, hits give low values 1 | S. cerevisiae deletion strains, locus YML016C, strain PPZ1, hits give low values 1.01 | S. cerevisiae deletion strains, locus YML032C, strain rad52, hits give low values 0.989 | S. cerevisiae deletion strains, locus YML120C, strain ndi1, hits give low values 1 | S. cerevisiae deletion strains, locus YML124C, strain tub3, hits give low values 0.996 | S. cerevisiae deletion strains, locus YMR058W, strain fet3, hits give low values 1 | S. cerevisiae deletion strains, locus YMR078C, strain ctf18, hits give low values 1 | S. cerevisiae deletion strains, locus YMR125W, strain sto1, hits give low values 1.03 | S. cerevisiae deletion strains, locus YMR129W, hits give low values 1.02 | S. cerevisiae deletion strains, locus YMR205C, strain PFK2, hits give low values 1.03 | S. cerevisiae deletion strains, locus YMR223W, strain ubp8, hits give low values 0.974 | S. cerevisiae deletion strains, locus YMR231W, strain pep5, hits give low values 1.02 | S. cerevisiae deletion strains, locus YMR263W, strain SAP30, hits give low values 1.02 | S. cerevisiae deletion strains, locus YMR307W, strain GAS1, hits give low values 1.07 | S. cerevisiae deletion strains, locus YNL067W, strain RPL9B, hits give low values 1.02 | S. cerevisiae deletion strains, locus YNL071W, strain lat1, hits give low values 1 | S. cerevisiae deletion strains, locus YNL128W, strain TEP1, hits give low values 1.02 | S. cerevisiae deletion strains, locus YNL153C, strain GIM3, hits give low values 1.02 | S. cerevisiae deletion strains, locus YNL183C, strain NPR1, hits give low values 0.966 | S. cerevisiae deletion strains, locus YNL209W, strain ssb2, hits give low values 1.02 | S. cerevisiae deletion strains, locus YNL233W, strain BNI4, hits give low values 1.02 | S. cerevisiae deletion strains, locus YNL248C, strain rpa49, hits give low values 1.03 | S. cerevisiae deletion strains, locus YNL250W, strain rad50, hits give low values 0.994 | S. cerevisiae deletion strains, locus YNL271C, strain bni1, hits give low values 1 | S. cerevisiae deletion strains, locus YNL298W, strain CLA4, hits give low values 1.01 | S. cerevisiae deletion strains, locus YNL307C, strain MCK1, hits give low values 0.998 | S. cerevisiae deletion strains, locus YNL322C, strain KRE1 (second series), hits give low values 1.02 | S. cerevisiae deletion strains, locus YNL322C, strain KRE1, hits give low values 1.01 | S. cerevisiae deletion strains, locus YNR049C, strain mso1, hits give low values 1.01 | S. cerevisiae deletion strains, locus YNR052C, strain pop2, hits give low values 0.991 | S. cerevisiae deletion strains, locus YOL006C, strain TOP1, hits give low values 1.04 | S. cerevisiae deletion strains, locus YOL012C, strain htz1 0.884 | S. cerevisiae deletion strains, locus YOL147C, strain pex11, hits give low values 0.996 | S. cerevisiae deletion strains, locus YOR001W, strain rrp6, hits give low values 1.02 | S. cerevisiae deletion strains, locus YOR061W, strain CKA2, hits give low values 1.01 | S. cerevisiae deletion strains, locus YOR069W, strain VPS5, hits give low values 0.999 | S. cerevisiae deletion strains, locus YOR070C, strain gyp1, hits give low values 1.02 | S. cerevisiae deletion strains, locus YOR080W, strain dia2, hits give low values 1.03 | S. cerevisiae deletion strains, locus YOR083W, strain WHI5, hits give low values 0.996 | S. cerevisiae deletion strains, locus YOR106W, strain vam3, hits give low values 1.02 | S. cerevisiae deletion strains, locus YOR136W, strain idh2, hits give low values 0.979 | S. cerevisiae deletion strains, locus YOR144C, strain elg1, hits give low values 0.999 | S. cerevisiae deletion strains, locus YOR184W, strain ser1, hits give low values 0.98 | S. cerevisiae deletion strains, locus YOR231W, strain MKK1, hits give low values 0.993 | S. cerevisiae deletion strains, locus YOR265W, strain rbl2, hits give low values 1.01 | S. cerevisiae deletion strains, locus YOR270C, strain vph1, hits give low values 1.1 | S. cerevisiae deletion strains, locus YOR290C, strain snf2, hits give low values 1.03 | S. cerevisiae deletion strains, locus YOR316C, strain cot1, hits give low values 0.993 | S. cerevisiae deletion strains, locus YPL051W, strain arl3, hits give low values 1.02 | S. cerevisiae deletion strains, locus YPL055C, strain LGE1, hits give low values 1.03 | S. cerevisiae deletion strains, locus YPL078C, strain atp4, hits give low values 1.02 | S. cerevisiae deletion strains, locus YPL106C, strain sse1, hits give low values 1.04 | S. cerevisiae deletion strains, locus YPL240C, strain hsp82, hits give low values 1.01 | S. cerevisiae deletion strains, locus YPL256C, strain CLN2, hits give low values 1.02 | S. cerevisiae deletion strains, locus YPR119W, strain clb2, hits give low values 0.99 | S. cerevisiae deletion strains, locus YPR141C, strain kar3, hits give low values 0.992 | S. cerevisiae deletion strains, locus YPR163C, strain tif3, hits give low values 0.992 | S. cerevisiae deletion strains, locus YPR167C, strain met16, hits give low values 0.983 | S. cerevisiae deletion strains, strain wtn01, hits give low values 0.997 | S. cerevisiae strains, strain wild type, hits give low values 1.01
